Experimental data: PubChem BioAssay
A number with no mark means an inactive call. For some of these results: Results with a measured potency or affinity are listed apart. Active and inactive are the calls of the source. Unless noted, how the calls were made is not given here.

Key:
[1] = antimalarial activity against Dd2 strain (AID 2302;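 active means growth inhibition above 50% at the single 2 µM test dose, taken to imply half-maximal potency below 2 µM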;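 further: 0% = DMSO untreated growth and 100% = chloroquine plus artemisinin killed control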); conditions: P. falciparum Dd2 in RBCs, LDH growth readout, 72 h; at 2 µM; stronger effect = higher value
[2] = target: L-lactate dehydrogenase (Plasmodium falciparum (isolate CDC / Honduras)) (UniProt Q27743); assay: PfLDH activity inhibition – cell lysate, 3D7 strain, counter-screen for P. falciparum growth inhibition project (AID 2304);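 further: 0% = vehicle and 100% = reference inhibitor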; conditions: P. falciparum 3D7 crude extract, LDH APAD/NBT absorbance; at 2 µM; stronger effect = higher value
Sequence of L-lactate dehydrogenase (Plasmodium falciparum (isolate CDC / Honduras)) (Q27743 whole entry, looked up): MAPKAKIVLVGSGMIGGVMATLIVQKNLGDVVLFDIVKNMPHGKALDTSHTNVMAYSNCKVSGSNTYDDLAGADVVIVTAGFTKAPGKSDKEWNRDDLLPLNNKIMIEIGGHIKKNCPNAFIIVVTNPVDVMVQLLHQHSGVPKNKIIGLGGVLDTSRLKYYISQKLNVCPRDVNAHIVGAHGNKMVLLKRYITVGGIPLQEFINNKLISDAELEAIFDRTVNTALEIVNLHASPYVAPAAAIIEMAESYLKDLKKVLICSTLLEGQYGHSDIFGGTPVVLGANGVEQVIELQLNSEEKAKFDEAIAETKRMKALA

[3] = inhibition of 3D7 malaria parasite growth – strain 3D7 (AID 2306);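 further: 0% = DMSO wells and 100% = chloroquine plus artemisinin control wells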; conditions: P. falciparum 3D7 erythrocytic growth, LDH absorbance, 72 h; at 2 µM; stronger effect = higher value
[4] = target: Calcium-dependent protein kinase 1 (Plasmodium falciparum (isolate 3D7)) (UniProt P62344); assay: PfCDPK1 kinase inhibitors, biochemical, TCAMS library (AID 1159585; cut-off not given, nearly all actives have IC50 up to about 0.98 µM;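 further: inhibitors leave more ATP so luminescence rises with inhibition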); conditions: recombinant PfCDPK1, Kinase-Glo ATP depletion luminescence
Sequence of Calcium-dependent protein kinase 1 (Plasmodium falciparum (isolate 3D7)) (P62344 whole entry, looked up): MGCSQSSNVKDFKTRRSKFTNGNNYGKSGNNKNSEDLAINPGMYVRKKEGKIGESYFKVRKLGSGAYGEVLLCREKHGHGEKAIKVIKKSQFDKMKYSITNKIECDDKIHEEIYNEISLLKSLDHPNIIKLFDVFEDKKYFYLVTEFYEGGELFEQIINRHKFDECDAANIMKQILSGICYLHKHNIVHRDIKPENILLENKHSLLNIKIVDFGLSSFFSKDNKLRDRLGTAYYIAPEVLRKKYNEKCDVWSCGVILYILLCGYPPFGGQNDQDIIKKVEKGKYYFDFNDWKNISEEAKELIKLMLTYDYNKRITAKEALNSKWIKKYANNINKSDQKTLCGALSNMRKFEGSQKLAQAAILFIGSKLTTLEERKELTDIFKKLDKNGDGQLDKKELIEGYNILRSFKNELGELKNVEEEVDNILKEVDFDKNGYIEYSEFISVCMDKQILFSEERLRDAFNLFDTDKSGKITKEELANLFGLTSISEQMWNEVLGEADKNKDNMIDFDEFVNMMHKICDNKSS

[5] = target: Plasmodium falciparum protein kinase 6 (PK6, PF3D7_1337100) (UniProt Q8IDW1); assay: PfPK6 kinase inhibitors, biochemical, TCAMS library (AID 1159586); conditions: recombinant PfPK6, Kinase-Glo ATP depletion luminescence
Sequence of Plasmodium falciparum protein kinase 6 (PK6, PF3D7_1337100) (Q8IDW1 1-305): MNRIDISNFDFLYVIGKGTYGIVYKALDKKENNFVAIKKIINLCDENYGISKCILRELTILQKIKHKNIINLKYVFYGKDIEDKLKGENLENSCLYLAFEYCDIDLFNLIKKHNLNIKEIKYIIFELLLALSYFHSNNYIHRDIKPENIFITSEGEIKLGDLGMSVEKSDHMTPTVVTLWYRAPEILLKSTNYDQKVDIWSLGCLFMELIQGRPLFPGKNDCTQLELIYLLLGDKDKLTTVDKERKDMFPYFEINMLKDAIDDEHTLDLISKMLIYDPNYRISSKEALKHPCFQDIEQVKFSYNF

[6] = target: Protein kinase 7 (PK7), Plasmodium falciparum 3D7 (PF3D7_0213400) (UniProt Q7YTF7); assay: inhibition of Plasmodium PK7 catalytic activity – biochemical, TCAMS antimalarial set, Kinase-Glo luminescence (AID 1159587); conditions: recombinant PfPK7, Kinase-Glo ATP depletion luminescence
Sequence of Protein kinase 7 (PK7), Plasmodium falciparum 3D7 (PF3D7_0213400) (Q7YTF7 1-343): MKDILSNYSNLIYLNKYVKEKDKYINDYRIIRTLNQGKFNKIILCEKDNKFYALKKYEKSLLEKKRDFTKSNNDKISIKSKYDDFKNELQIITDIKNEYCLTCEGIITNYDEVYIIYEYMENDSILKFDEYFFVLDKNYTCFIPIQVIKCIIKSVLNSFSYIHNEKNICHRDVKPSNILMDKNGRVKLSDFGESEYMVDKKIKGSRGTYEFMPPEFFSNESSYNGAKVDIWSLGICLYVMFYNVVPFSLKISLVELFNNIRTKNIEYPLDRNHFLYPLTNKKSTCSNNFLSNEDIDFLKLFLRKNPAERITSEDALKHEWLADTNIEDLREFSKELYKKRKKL

[7] = target: Calcium-dependent protein kinase 4 (Plasmodium falciparum (isolate 3D7)) (UniProt Q8IBS5); assay: PfCDPK4 kinase inhibitors, biochemical, TCAMS library (AID 1159588; cut-off not given, nearly all actives have IC50 up to about 0.91 µM); conditions: recombinant PfCDPK4, Kinase-Glo ATP depletion luminescence
Sequence of Calcium-dependent protein kinase 4 (Plasmodium falciparum (isolate 3D7)) (Q8IBS5 whole entry, looked up): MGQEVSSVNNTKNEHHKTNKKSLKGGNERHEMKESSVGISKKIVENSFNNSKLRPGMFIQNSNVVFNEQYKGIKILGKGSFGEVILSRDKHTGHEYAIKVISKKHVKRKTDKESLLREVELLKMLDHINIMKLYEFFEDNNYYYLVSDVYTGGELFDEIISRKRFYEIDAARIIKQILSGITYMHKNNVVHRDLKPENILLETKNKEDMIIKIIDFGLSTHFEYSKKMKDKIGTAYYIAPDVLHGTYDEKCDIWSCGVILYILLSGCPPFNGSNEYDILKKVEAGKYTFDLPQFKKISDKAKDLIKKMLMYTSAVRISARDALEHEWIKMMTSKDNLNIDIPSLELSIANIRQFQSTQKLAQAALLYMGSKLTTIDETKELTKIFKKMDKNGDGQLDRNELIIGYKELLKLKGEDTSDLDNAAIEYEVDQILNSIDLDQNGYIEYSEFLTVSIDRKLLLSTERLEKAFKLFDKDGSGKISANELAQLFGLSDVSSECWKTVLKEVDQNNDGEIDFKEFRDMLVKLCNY

COc1ccc(C2c3ccccc3-c3nc(N)nc(N)c3C2C)cc1 (stereo unspecified)
growth inhibition [1]: 0%
inhibition [2]: 3%
growth inhibition [3]: 97% (active)
outcome [4]: inactive
outcome [5]: inactive
outcome [6]: inactive
outcome [7]: inactive

Cc1[nH]c(C)c(-c2ccc(Oc3ccc(Cl)cc3)cc2)c(=O)c1Cl
growth inhibition [1]: 16%
inhibition [2]: -3%
growth inhibition [3]: 91% (active)
outcome [4]: inactive
outcome [5]: inactive
outcome [6]: inactive
outcome [7]: inactive

Nc1nc(N)c2c(ccc3c2cnn3Cc2cccnc2)n1
growth inhibition [1]: 96% (active)
inhibition [2]: 0%
growth inhibition [3]: 95% (active)
outcome [4]: inactive
outcome [5]: inactive
outcome [6]: inactive
outcome [7]: inactive

COc1ccc(Cc2cnc(N)nc2N)cc1OCCCOc1ccccc1
growth inhibition [1]: 4%
inhibition [2]: 6%
growth inhibition [3]: 91% (active)
outcome [4]: inactive
outcome [5]: inactive
outcome [6]: inactive
outcome [7]: inactive

CCCc1ccc(Cc2cnc3nc(N)nc(N)c3c2C)cc1
growth inhibition [1]: -3%
inhibition [2]: 4%
growth inhibition [3]: 98% (active)
outcome [4]: inactive
outcome [5]: inactive
outcome [6]: inactive
outcome [7]: inactive

Cc1nc(C)c(-c2ccc(Oc3ccc(OC(F)(F)F)cc3)cc2)c(OC(=O)c2ccccc2)c1Cl
growth inhibition [1]: 97% (active)
inhibition [2]: 2%
growth inhibition [3]: 97% (active)
outcome [4]: inactive
outcome [5]: inactive
outcome [6]: inactive
outcome [7]: inactive

Nc1nc(N)c2c(Sc3ccccc3)cccc2n1
growth inhibition [1]: 0%
inhibition [2]: -5%
growth inhibition [3]: 97% (active)
outcome [4]: inactive
outcome [5]: inactive
outcome [6]: inactive
outcome [7]: inactive

Cc1nc2ccc(S(=O)(=O)Nc3ccc(C(=O)N[C@@H](CCC(=O)O)C(=O)O)cc3)cc2c(=O)[nH]1
growth inhibition [1]: 2%
inhibition [2]: 7%
growth inhibition [3]: 94% (active)
outcome [4]: inactive
outcome [5]: inactive
outcome [6]: inactive
outcome [7]: inactive

Cc1[nH]c(C)c(-c2ccc(Oc3ccc(Cl)c(Cl)c3)cc2)c(=O)c1Cl
growth inhibition [1]: 97% (active)
inhibition [2]: -1%
growth inhibition [3]: 100% (active)
outcome [4]: inactive
outcome [5]: inactive
outcome [6]: inactive
outcome [7]: inactive

CCNCCCC(C)Nc1ccnc2cc(Cl)ccc12 (stereo unspecified)
growth inhibition [1]: -3%
inhibition [2]: 0%
growth inhibition [3]: 100% (active)
outcome [4]: inactive
outcome [5]: inactive
outcome [6]: inactive
outcome [7]: inactive

COc1cc(Cc2cnc(N)nc2N)cc(OCCCCC#N)c1OC
growth inhibition [1]: -1%
inhibition [2]: 8%
growth inhibition [3]: 86% (active)
outcome [4]: inactive
outcome [5]: inactive
outcome [6]: inactive
outcome [7]: inactive

Cc1[nH]c(C)c(-c2ccc(Oc3cc(Cl)cc(Cl)c3)cc2)c(=O)c1Cl
growth inhibition [1]: 96% (active)
inhibition [2]: -7%
growth inhibition [3]: 96% (active)
outcome [4]: inactive
outcome [5]: inactive
outcome [6]: inactive
outcome [7]: inactive

Cc1[nH]c(C)c(-c2ccc(Cl)cc2)c(=O)c1I
growth inhibition [1]: 96% (active)
inhibition [2]: -5%
growth inhibition [3]: 93% (active)
outcome [4]: inactive
outcome [5]: inactive
outcome [6]: inactive
outcome [7]: inactive

CCC(C(C)C)n1ccc2c3c(N)nc(N)nc3ccc21 (stereo unspecified)
growth inhibition [1]: 95% (active)
inhibition [2]: 3%
growth inhibition [3]: 95% (active)
outcome [4]: inactive
outcome [5]: inactive
outcome [6]: inactive
outcome [7]: inactive

c1ccc2c(CNCCCN3CCN(CCCNCc4c5ccccc5cc5ccccc45)CC3)c3ccccc3cc2c1
growth inhibition [1]: 100% (active)
inhibition [2]: 0%
growth inhibition [3]: 101% (active)
outcome [4]: inactive
outcome [5]: inactive
outcome [6]: inactive
outcome [7]: inactive

Oc1c(CNC2CCCCC2)cc(Cl)c2ccccc12
growth inhibition [1]: 101% (active)
inhibition [2]: 0%
growth inhibition [3]: 98% (active)
outcome [4]: inactive
outcome [5]: inactive
outcome [6]: inactive
outcome [7]: inactive

Nc1nc(N)c2c(n1)CCc1cc(Br)ccc1-2
growth inhibition [1]: 4%
inhibition [2]: 6%
growth inhibition [3]: 87% (active)
outcome [4]: inactive
outcome [5]: inactive
outcome [6]: inactive
outcome [7]: inactive

Cc1ccc(Cc2cccc3nc(N)nc(N)c23)cc1
growth inhibition [1]: 0%
inhibition [2]: -2%
growth inhibition [3]: 92% (active)
outcome [4]: inactive
outcome [5]: inactive
outcome [6]: inactive
outcome [7]: inactive

Cc1nc(C)c(-c2ccc(Oc3ccc(OC(F)(F)F)cc3)cc2)c(OC(=O)c2ccc(CN(C)C)cc2)c1Cl
growth inhibition [1]: 98% (active)
inhibition [2]: 6%
growth inhibition [3]: 98% (active)
outcome [4]: inactive
outcome [5]: inactive
outcome [6]: inactive
outcome [7]: inactive

CCC(=C(CC)c1ccc(O)c(CNC2CCCCC2)c1)c1ccc(O)c(CNC2CCCCC2)c1
growth inhibition [1]: 100% (active)
inhibition [2]: -1%
growth inhibition [3]: 100% (active)
outcome [4]: inactive
outcome [5]: inactive
outcome [6]: inactive
outcome [7]: inactive

Cc1[nH]c(C)c(-c2ccc(Oc3ccc(Cl)c(Cl)c3)cc2)c(=O)c1Br
growth inhibition [1]: 96% (active)
inhibition [2]: -1%
growth inhibition [3]: 97% (active)
outcome [4]: inactive
outcome [5]: inactive
outcome [6]: inactive
outcome [7]: inactive

CCN(C)C(=O)n1ncc2c3c(N)nc(N)nc3ccc21
growth inhibition [1]: 0%
inhibition [2]: 6%
growth inhibition [3]: 95% (active)
outcome [4]: inactive
outcome [5]: inactive
outcome [6]: inactive
outcome [7]: inactive

Cc1c(Cc2ccc(C(C)C)cc2)cnc2nc(N)nc(N)c12
growth inhibition [1]: -3%
inhibition [2]: 6%
growth inhibition [3]: 97% (active)
outcome [4]: inactive
outcome [5]: inactive
outcome [6]: inactive
outcome [7]: inactive

Nc1nc(N)c2c(Oc3cc(Cl)c(Cl)c(Cl)c3)cccc2n1
growth inhibition [1]: 92% (active)
inhibition [2]: 4%
growth inhibition [3]: 101% (active)
outcome [4]: inactive
outcome [5]: inactive
outcome [6]: inactive
outcome [7]: inactive

CC(=NNC(=S)NCCc1ccccn1)c1ccccn1
growth inhibition [1]: 95% (active)
inhibition [2]: -3%
growth inhibition [3]: 100% (active)
outcome [4]: inactive
outcome [5]: inactive
outcome [6]: inactive
outcome [7]: inactive

c1ccc2c(c1)cc(CNCCCN1CCN(CCCNCc3cc4ccccc4c4ccccc34)CC1)c1ccccc12
growth inhibition [1]: 98% (active)
inhibition [2]: 2%
growth inhibition [3]: 101% (active)
outcome [4]: inactive
outcome [5]: inactive
outcome [6]: inactive
outcome [7]: inactive

Nc1ccncc1C(=O)NCCCCN1CCN(c2nsc3ccccc23)CC1
growth inhibition [1]: 9%
inhibition [2]: 6%
growth inhibition [3]: 101% (active)
outcome [4]: inactive
outcome [5]: inactive
outcome [6]: inactive
outcome [7]: inactive

CCOC(=O)c1c(-c2ccccc2)c(C(=O)OCC)n2ccccc12
growth inhibition [1]: 70% (active)
inhibition [2]: -1%
growth inhibition [3]: 93% (active)
outcome [4]: inactive
outcome [5]: inactive
outcome [6]: inactive
outcome [7]: inactive
